Screening results: PubChem, National Center for Advancing Translational Sciences (NCATS)
Methyltransferases = Primary Screen for Target Class Profiling of Small Molecule Inhibitors of Methyltransferases; purified enzyme, MTase-Glo SAH luminescence; active compounds read low; calls only at 40 µM; 25,000 compounds, 3.9% hits; AID 1745853, 2022; call rule not given here
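Each enzyme was reacted with SAM and its substrate, with compounds tested once at 40 uM; SAH formed was read by MTase-Glo luminescence.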
Active calls of the source: *; i = inactive; + = active, no number; ! = not active in a repeat. This is one part of a sample in which hits are shown more often than they occur. % is scaled to controls: 0 for no effect and ±100 for the full control effect.

SMILES	Methyltransferases
COc1cc(/C=C/C(=O)OC2CC3CCC2(C)C3(C)C)ccc1O (configuration not stated)	i
O=C1c2cc3sccc3n2CC(C(=O)NC2CCCCCC2)(c2ccccc2)N1CCc1ccc(Cl)cc1 (configuration not stated)	i
Cn1cncc1CNC(=O)c1nc(-c2cccc(N3CCOCC3)c2)cc2c1ccn2C	i
COc1ccccc1CNC(=O)C1(C)Cn2c(cc3ccccc32)C(=O)N1Cc1ccc2c(c1)OCO2 (configuration not stated)	i
COc1ccc(-c2cc3n(n2)CC(C)(C(=O)NCc2ccccc2OC)N(c2ccc(C)c(Cl)c2)C3=O)cc1 (configuration not stated)	i
CCc1ccc(/C=C2/SC(=S)NC2=O)cc1	+
CC1(C)N=C(c2ccccc2)C(=O)N1CC(=O)N1CCN(c2ccccc2F)CC1	i
CCCn1c(=O)c2ccc(C(=O)NC(C)C)cc2n2c(=O)n(Cc3ccc(N4CCCC4=O)cc3)nc12	i
Cc1nn(C)c(C)c1CCC(=O)NCCc1ncc(C)n1Cc1ccc(F)cc1	i
Cc1cc(C)cc(NC(=O)CSc2nnc3n(Cc4ccc(F)cc4)c(=O)c4ccccc4n23)c1	i
Cn1c2c(c3ccccc31)C(C(=O)NCc1ccc(F)cc1)N(c1cccc(C(F)(F)F)c1)C(=O)CS2 (configuration not stated)	i
N#Cc1cccc(-c2c[nH]c3ncnc(N4CCOCC4)c23)c1	+
CC1=CC(=O)CC(C)(C)C1/C=C/C(C)OC1OC(COC2OCC(O)C(O)C2O)C(O)C(O)C1O (configuration not stated)	i
CN(C)CCNC(=O)c1cc2n(n1)CC(C)(C(=O)NCc1ccccc1)N(C)C2=O (configuration not stated)	i
C=C(C)C(=O)OC1CC(CO)CCC/C(CO)=C/C2OC(=O)C(=C)C21 (configuration not stated)	i
COc1ccc(CCNC(=O)c2cc3n(n2)CC(C)(C(=O)NCCC(C)C)N(C)C3=O)cc1OC (configuration not stated)	i
CC(=O)O[C@H]1C[C@@H](O)C(C)(C)C2C[C@@H](OC(C)=O)[C@]3(C)C(CC[C@@]4(C)[C@H](c5ccoc5)OC(=O)[C@H]5O[C@]543)[C@]21C (some centres not stated)	i
CC1CCC(NC(=O)C2(C)Cn3c(ccc3-c3ccco3)C(=O)N2C2CCCCC2)CC1 (configuration not stated)	i
CCCCOc1ccccc1-c1cc2n(n1)CC(C)(C(=O)NC1CCCCC1)N(CCCOC)C2=O (configuration not stated)	i
CC1=CC(=O)CC(C)(C)C1/C=C/C(C)O[C@@H]1O[C@H](CO)[C@@H](O)[C@H](O)[C@H]1O[C@@H]1OC[C@](O)(CO)[C@H]1O (some centres not stated)	i
c1cn2cc(-c3ccc4cn[nH]c4c3)nc(Nc3ccc(N4CCOCC4)cc3)c2n1	+
Cn1c(=O)c2ccc(C(=O)NC3CCCCC3)cc2n2c(=O)n(CC(=O)NC(C)(C)C)nc12	i
C[C@@H]1CN(c2ccc(C(=O)N3CCC(N4CCOCC4)CC3)cn2)C[C@H](C)O1	i
CCN1CCN(CCNC(=O)Cn2ccc3cc(S(=O)(=O)N4CCCCC4)ccc32)CC1	i
COc1ccc(CCN2C(=O)c3cc4occc4n3CC2(C)C(=O)NC2CCCCC2)c(OC)c1 (configuration not stated)	i
SMILES	Methyltransferases
O=C(OCC1=CC(Cl)C(O)C(OC(=O)c2ccccc2)C1O)c1ccccc1 (configuration not stated)	i
COc1ccc(OC)c(CNC(=O)c2cc3n(n2)CC(C)(C(=O)NC2CCCCC2)N(C)C3=O)c1 (configuration not stated)	i
C=C(C(=O)O)C1CC(O)C2(C)CCCC(=C)C2C1 (configuration not stated)	+
COc1ccc(-c2cnc3[nH]cc(CC(=O)Nc4ccc(C(F)(F)F)cc4)c3c2)cc1	i
O=C(O)c1cccc(CN2C(=O)/C(=C(\c3ccccc3)c3ccc(Cl)cc3)c3ccccc32)c1	+
C=C[C@H]1[C@H](O[C@@H]2O[C@H](CO)[C@@H](O)[C@H](O)[C@H]2O)OC=C(C(=O)OC)[C@H]1CCO	+
Cn1cc(-c2cnn3c(N)c(Br)c(C4CCCNC4)nc23)cn1 (configuration not stated)	+
COc1ccc(-c2oc3ccc(C)cc3c(=O)c2O)cc1OC	+
O=C(/C=C/c1ccc(O)cc1)N[C@@H](Cc1ccc(O)cc1)C(=O)O	i
CN(C)c1ccc(C(=O)NC[C@H]2O[C@@H](CO)[C@@H](O)[C@H]2N(C)CCc2ccccc2)cc1	i
O=C(CCCc1nnc2n3nc(-c4ccccc4)nc3c3ccccc3n12)NCCN1CCCC1	+
CC(C)NC(=O)c1ccc2c(=O)n(C(C)C)c3nn(CC(=O)Nc4ccccc4Cl)c(=O)n3c2c1	i
C=C1C(=O)O[C@@H]2C[C@H](C)[C@@]3(O)C=C(C(C)=O)[C@]4(CC3C[C@H]12)C(=O)O[C@H]1C[C@@H](C)C(CCC(C)=O)=CC[C@H]14 (some centres not stated)	i
Cc1ccc(-c2cc(C(=O)NCc3cccs3)nn3cnnc23)cc1	i
Nc1nc(NCC2CCC(CNS(=O)(=O)c3cccc4ccccc34)CC2)nc2ccccc12 (configuration not stated)	+
CCCc1c(-c2ccc(O)cc2)nn(-c2ccc(O)cc2)c1-c1ccc(O)cc1	+
CC1CCC(NC(=O)C2(C)Cn3c(nc4ccccc43)C(=O)N2Cc2ccco2)CC1 (configuration not stated)	i
O=S(=O)(Nc1ccc(F)cc1)c1ccc2[nH]c3c(c2c1)CCCC3	i
COc1ccc(N2C(=O)c3ccc(-c4ccco4)n3CC2(C)C(=O)NC2CCCC2)cc1 (configuration not stated)	i
CCC(C(=O)NCc1ccccc1F)n1ccc2cc(S(=O)(=O)N3CCCCC3)ccc21 (configuration not stated)	i
CCC(C(=O)N(C)Cc1ccc(OC)c2ncccc12)n1cccn1 (configuration not stated)	i
O=C1c2cc3sccc3n2CC(C(=O)NC2CCCCCC2)(c2ccccc2)N1Cc1ccccc1 (configuration not stated)	i
COc1ccc2nc(NC(=O)Cn3c(=O)oc4cc(S(=O)(=O)NC(C)C)ccc43)sc2c1	i
Cc1ccc(Cn2c(=O)c3ccccc3n3c(=O)n(CC(=O)c4cccc(Cl)c4)nc23)cc1	i
Cc1ccc(NC(=O)N2Cc3c(sc4c3CCCC4)-n3cccc3C2c2cccc(F)c2)cc1 (configuration not stated)	i
SMILES	Methyltransferases
O=C(c1ccncc1)N1CCC(Nc2cccnc2)C1 (configuration not stated)	i
CCn1c(=O)n(CC)c2cc(S(=O)(=O)N3CCN(c4ccc(C)cc4C)CC3)ccc21	i
O=C(Nc1ccccc1-c1cn2c(CN3CCNCC3)csc2n1)c1cnc2ccccc2n1	+!
COc1ccc2cc3n(c2c1)CC(C)(C(=O)NC1CCCCCC1)N(CCN1CCN(C)CC1)C3=O (configuration not stated)	i
COc1ccc(CN2C(=O)c3c(-n4cccc4)c4ccccc4n3CC2(C)C(=O)NC2CCCC2)cc1 (configuration not stated)	i
CCCCN1C(=O)c2c(NC(C)=O)c3cc(OC)ccc3n2CC1(C)C(=O)NC1CCCCC1 (configuration not stated)	i
Cn1cc(-c2ccc3c(n2)CN(Cc2ccc(F)cc2)C(=O)CO3)cn1	i
